One assay addresses Albumin (Bos taurus) (UniProt P02769). Put plainly: compounds binding labelled BSA control protein – biochemical, small-molecule microarray, Alexa647 label, 635/667 nm fluorescence, artefact control for SMM control protein annotation, profiling panel (AID 1118).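 Further: score merges 667 nm emission intensity and signal-to-noise per printed compound spot.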 The settings on record: BSA-A647 binding, fluorescence 635 nm, higher = more signal.
Assay [1] can be described thus: probe aXIP binding to arrayed compounds – biochemical, NeuroSMM set, 635/667 nm fluorescence, primary screen (AID 1119).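 Further: probe is the protein aXip251-270 applied at 1 µg/mL to compound-printed slides; binding of probe to printed compounds measured as 667 nm fluorescence plus signal to noise.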 To be noted: small-molecule microarray, higher = more signal, called active from +8 up or from −8 down.
Assay [2] can be described thus: probe aNOTCH3 binding on compound microarray – biochemical, small-molecule microarray, 635/667 nm fluorescence, primary screen (AID 1120).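 Further: probe is a biotin-tagged antibody raised against NOTCH3 rather than NOTCH3 protein; score merges spot fluorescence near 667 nm with spot signal to noise.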 The settings on record: higher = more signal.
A short description of assay [3]: probe aNOTCH2 binding on compound microarray – biochemical, small-molecule microarray, 635/667 nm fluorescence, primary screen (AID 1121).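 Further: score merges feature fluorescence read at 667 nm with its signal to noise.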 To be noted: higher = more signal.
For assay [4], the target named is Carbonic anhydrase 2 (Homo sapiens) (UniProt P00918). The assay is described as follows: compounds binding carbonic anhydrase 2 – biochemical, small-molecule microarray, Alexa647-labelled CAII, profiling panel (AID 1122). To be noted: CAII-A647 binding fluorescence, higher = more signal.
A short description of assay [5]: COS7 lysate on small-molecule microarray, probe aHis, 635 nm (AID 1123).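 Further: z-score combines 667nm fluorescence intensity with signal-to-noise per printed compound spot.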 To be noted: COS7 cell lysate, fluorescence, higher = more signal.
Assay [6] can be described thus: probe aLAP1 signal on lysate-treated microarray – cell lysate, small-molecule microarray, COS7 lysate, primary screen (AID 1124).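 Further: lysate comes from COS7 cells expressing LAP1 and is applied at 0.3 µg/mL; score merges spot fluorescence near 667 nm with signal-to-noise over triplicate slides.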 To be noted: probe aLAP1, fluorescence, higher = more signal.
Another assay relates to Sam68 (KHDRBS1). Put plainly: compounds binding KHDRBS1 protein – biochemical, small-molecule microarray, 635 nm fluorescence, primary screen (AID 1125).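 Further: score merges 667 nm channel intensity with signal to noise over triplicate slides.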 To be noted: higher = more signal.
Assay [7] has as its system Chordin-like protein 2 (CHRDL2). Put plainly: compounds binding chordin-like 2 – biochemical, small-molecule microarray, 635 nm fluorescence, primary screen (AID 1126).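 Further: printed compound slides probed with Chrdl2 protein at 4 µg/mL for 1 h at 4 C; score merges 667 nm emission intensity with signal to noise over three replicate slides.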 To be noted: fluorescence 635 nm, higher = more signal.
Assay [8] addresses Concanavalin-A (Canavalia ensiformis) (UniProt P02866). Put plainly: compounds binding concanavalin A lectin – biochemical, small-molecule microarray, Alexa647 label, 635 nm, artefact control for SMM control protein annotation, primary screen (AID 1127).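 Further: z combines 667 nm emission intensity with signal-to-noise across three replicate slides.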 To be noted: ConA-A647 binding fluorescence, higher = more signal.
The nature of assay [9]: compounds binding Alexa647 anti-His antibody – biochemical, small-molecule microarray, 635 nm fluorescence, artefact control for SMM control protein annotation, primary screen (AID 1128).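 Further: score merges feature fluorescence with signal-to-noise for each printed compound spot.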 To be noted: higher = more signal.
In assay [10] the test system is Human papillomavirus type 1a E7 protein (residues 1-88). Put plainly: HPV1a E7 small-molecule binders, primary screen, biochemical, small-molecule microarray, residues 1-88, 635 nm (AID 1129). The settings on record: small-molecule microarray binding, fluorescence 635 nm; higher = more signal.
Assay [11] concerns the target Focal adhesion kinase 1 (Homo sapiens) (UniProt Q05397). Put plainly: PTK2 protein binding on printed compound slides – biochemical, small-molecule microarray, 635/667 nm fluorescence, BSA, DTT, primary screen (AID 1130).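 Further: composite of spot emission at 667 nm and signal to noise over triplicate slides.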 The settings on record: 635 nm fluorescence, higher = more signal.
In assay [12] the test system is Fibrinogen (Alexa647-labelled). The assay is described as follows: Alexa647-fibrinogen binding to printed small molecules – biochemical, small-molecule microarray, 635/667 nm fluorescence, artefact control for SMM control-protein annotation, profiling panel (AID 1131).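 Further: z-score merges 667 nm fluorescence with per-spot signal-to-noise over triplicate slides.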 The settings on record: fibrinogen-A647 binding fluorescence, higher = more signal.
Assay [13] deals with Follistatin (Homo sapiens) (UniProt P19883). Put plainly: FST protein binding to printed compounds – biochemical, small-molecule microarray, 635/667 nm fluorescence, primary screen (AID 1132). The settings on record: 635 nm fluorescence, higher = more signal.
Chain of Follistatin (Homo sapiens) (P19883 whole entry, looked up): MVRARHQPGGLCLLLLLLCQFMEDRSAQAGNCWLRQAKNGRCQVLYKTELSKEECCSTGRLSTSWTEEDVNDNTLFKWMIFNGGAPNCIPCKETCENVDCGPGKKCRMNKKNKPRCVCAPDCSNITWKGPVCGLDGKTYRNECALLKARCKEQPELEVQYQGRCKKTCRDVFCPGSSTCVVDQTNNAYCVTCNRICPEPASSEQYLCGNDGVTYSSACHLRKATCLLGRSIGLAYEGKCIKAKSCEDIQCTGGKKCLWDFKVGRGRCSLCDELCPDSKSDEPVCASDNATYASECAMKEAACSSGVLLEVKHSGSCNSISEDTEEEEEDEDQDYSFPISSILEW
Assay [14] concerns the target Fibroblast growth factor 2 (Homo sapiens) (UniProt P09038). Put plainly: basic fibroblast growth factor binding to printed compounds – biochemical, small-molecule microarray, 635/667 nm fluorescence, primary screen (AID 1133). To be noted: FGF2, fluorescence 635/667, higher = more signal.
The nature of assay [15]: JC-1 mitochondrial potential readout, lung cancer cells – cell-based, A549, JC-1 fluorescence, basal, 24 h, 100 nL, profiling panel (AID 1138).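 Further: A549 lung adenocarcinoma cells under basal conditions with no added stimulus; test concentration not given here.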 The settings on record: higher = more signal.
For a further assay, the system named is Lefty1. The assay is described as follows: Lefty1 protein binding to printed compounds – biochemical, small-molecule microarray, 635/667 nm fluorescence, primary screen (AID 1139). The settings on record: fluorescence 635/667, higher = more signal.
In assay [16] the test system is wheat germ agglutinin (Triticum aestivum), Alexa647-labelled. Put plainly: Alexa647-WGA lectin binding to printed small molecules – biochemical, small-molecule microarray, 635/667 nm fluorescence, artefact control for SMM control-protein annotation, profiling panel (AID 1140).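 Further: score merges 667 nm feature emission with signal to noise over triplicate slides.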 To be noted: WGA-A647 binding, 635 nm fluorescence, higher = more signal.
For assay [17], the target named is Luciferin 4-monooxygenase (Photinus pyralis) (UniProt P08659). Put plainly: inhibition of purified Photinus pyralis luciferase – biochemical, luminescence, purified enzyme, 2006 set, primary screen (AID 1141).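 Further: cell-free assay with purified firefly luciferase at 100 ng per well in PBS; test concentration not given here.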 The settings on record: purified firefly luciferase, SteadyGlo luminescence, 30 min; higher = more signal, called active from +8 up or from −8 down.
Chain of Luciferin 4-monooxygenase (Photinus pyralis) (P08659 whole entry, looked up): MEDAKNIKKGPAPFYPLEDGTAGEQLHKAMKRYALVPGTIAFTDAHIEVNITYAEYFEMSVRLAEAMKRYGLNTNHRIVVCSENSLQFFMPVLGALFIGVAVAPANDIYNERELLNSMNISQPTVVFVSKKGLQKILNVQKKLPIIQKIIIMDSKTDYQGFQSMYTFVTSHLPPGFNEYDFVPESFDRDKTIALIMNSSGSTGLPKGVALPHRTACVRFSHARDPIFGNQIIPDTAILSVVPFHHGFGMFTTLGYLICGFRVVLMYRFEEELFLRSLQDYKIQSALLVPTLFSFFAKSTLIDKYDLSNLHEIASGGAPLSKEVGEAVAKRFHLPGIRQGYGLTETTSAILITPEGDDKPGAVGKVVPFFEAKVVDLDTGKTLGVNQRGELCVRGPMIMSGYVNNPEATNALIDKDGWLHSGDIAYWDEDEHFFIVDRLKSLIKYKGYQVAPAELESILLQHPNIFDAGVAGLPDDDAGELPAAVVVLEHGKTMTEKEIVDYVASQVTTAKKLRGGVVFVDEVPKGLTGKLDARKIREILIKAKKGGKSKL

Activity calls are given as the source filed them.

Chain of Albumin (Bos taurus) (P02769 whole entry, looked up): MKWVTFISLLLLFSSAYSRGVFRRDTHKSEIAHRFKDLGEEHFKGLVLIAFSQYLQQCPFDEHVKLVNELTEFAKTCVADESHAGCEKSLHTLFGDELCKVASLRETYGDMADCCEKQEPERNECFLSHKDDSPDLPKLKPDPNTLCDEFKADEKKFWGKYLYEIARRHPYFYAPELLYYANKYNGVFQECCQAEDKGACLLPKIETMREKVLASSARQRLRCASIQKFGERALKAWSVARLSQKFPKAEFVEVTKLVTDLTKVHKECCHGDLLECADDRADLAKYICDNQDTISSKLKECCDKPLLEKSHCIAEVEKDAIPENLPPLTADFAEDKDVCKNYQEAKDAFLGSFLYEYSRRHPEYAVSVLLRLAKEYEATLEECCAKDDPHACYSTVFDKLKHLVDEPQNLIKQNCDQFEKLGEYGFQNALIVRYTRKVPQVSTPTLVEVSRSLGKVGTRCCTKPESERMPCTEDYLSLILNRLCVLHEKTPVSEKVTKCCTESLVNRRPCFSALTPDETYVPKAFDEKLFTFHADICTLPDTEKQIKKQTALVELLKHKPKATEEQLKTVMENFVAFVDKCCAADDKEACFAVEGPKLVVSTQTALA
Chain of Fibroblast growth factor 2 (Homo sapiens) (P09038 whole entry, looked up): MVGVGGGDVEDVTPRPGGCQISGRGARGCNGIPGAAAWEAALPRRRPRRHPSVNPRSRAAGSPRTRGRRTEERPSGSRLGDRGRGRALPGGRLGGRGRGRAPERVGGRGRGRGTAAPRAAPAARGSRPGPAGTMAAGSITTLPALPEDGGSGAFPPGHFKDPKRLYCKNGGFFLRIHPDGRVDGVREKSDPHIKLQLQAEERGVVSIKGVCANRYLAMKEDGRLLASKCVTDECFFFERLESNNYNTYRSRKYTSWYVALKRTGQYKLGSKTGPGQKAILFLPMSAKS
Chain of Concanavalin-A (Canavalia ensiformis) (P02866 whole entry, looked up): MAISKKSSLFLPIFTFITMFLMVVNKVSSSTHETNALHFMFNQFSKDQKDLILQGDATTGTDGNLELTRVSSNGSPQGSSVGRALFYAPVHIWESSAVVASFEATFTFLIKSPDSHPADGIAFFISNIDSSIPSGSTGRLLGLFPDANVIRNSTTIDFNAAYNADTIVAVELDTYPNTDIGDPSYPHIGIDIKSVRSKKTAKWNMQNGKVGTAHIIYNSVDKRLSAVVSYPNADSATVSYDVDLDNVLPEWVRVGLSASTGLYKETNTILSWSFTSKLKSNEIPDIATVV
Chain of Focal adhesion kinase 1 (Homo sapiens) (Q05397 whole entry, looked up): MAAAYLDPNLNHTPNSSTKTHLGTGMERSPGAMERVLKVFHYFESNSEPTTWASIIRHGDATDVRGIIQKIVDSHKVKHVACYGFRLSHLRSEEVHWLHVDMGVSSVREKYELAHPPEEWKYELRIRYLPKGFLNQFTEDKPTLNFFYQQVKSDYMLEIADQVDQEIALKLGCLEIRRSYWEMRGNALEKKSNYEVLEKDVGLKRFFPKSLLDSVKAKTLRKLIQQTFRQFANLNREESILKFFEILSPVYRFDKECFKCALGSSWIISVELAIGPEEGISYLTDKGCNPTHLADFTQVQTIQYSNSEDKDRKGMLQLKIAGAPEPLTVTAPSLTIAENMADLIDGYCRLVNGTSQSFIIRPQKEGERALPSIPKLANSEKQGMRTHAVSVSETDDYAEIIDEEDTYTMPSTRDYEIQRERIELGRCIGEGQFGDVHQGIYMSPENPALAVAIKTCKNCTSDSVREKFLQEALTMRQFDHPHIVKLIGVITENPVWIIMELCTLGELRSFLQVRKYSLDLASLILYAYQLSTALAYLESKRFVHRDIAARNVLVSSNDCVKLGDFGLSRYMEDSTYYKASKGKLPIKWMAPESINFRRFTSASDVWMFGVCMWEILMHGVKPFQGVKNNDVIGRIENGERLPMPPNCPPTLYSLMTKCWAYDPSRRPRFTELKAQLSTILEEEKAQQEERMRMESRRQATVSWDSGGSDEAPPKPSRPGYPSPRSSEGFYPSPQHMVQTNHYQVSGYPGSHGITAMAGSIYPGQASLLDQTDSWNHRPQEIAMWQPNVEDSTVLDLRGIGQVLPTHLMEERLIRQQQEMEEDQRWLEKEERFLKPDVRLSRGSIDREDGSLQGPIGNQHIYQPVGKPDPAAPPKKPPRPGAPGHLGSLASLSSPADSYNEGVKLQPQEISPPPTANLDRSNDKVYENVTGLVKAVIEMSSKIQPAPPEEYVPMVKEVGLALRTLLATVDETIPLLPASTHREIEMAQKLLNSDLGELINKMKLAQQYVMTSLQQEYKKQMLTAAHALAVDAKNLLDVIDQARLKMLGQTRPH

For the molecule `C=C1C(=O)C=C2CN(C(=O)c3ccccc3)[C@@](Cc3ccc(OC)cc3)(C(=O)OC)[C@@H]12`, the composite z-score with Albumin (Bos taurus) came out at 1.07; in assay [2], 0.711; in assay [3], 0.11; in [4], 0.523; in assay [5] it was 3.32; in [6], 0.471. Further, the composite z-score was 1.3 in the assay with Sam68 (KHDRBS1); -0.639 in assay [7]; 1.14 in assay [8]; 1.07 in [9]; 1.26 in assay [10]; 0.408 in [11]. Besides, the composite z-score in assay [12] was 1.02; in assay [13], 1.29; in assay [14] it was -0.0686; in the assay with Lefty1, 0.381; in assay [16], 1.13. The composite Z-score in [1] was 0.579 (inactive). Besides, the z-score is -0.322 in assay [15] and 3.22 (inactive) in [17].

Turning to `COC(=O)[C@@]1(Cc2ccccc2)[C@H]2c3cc(C(=O)N(C)C)n(CCO)c3C[C@H]2CN1C(=O)c1ccccc1`, the composite z-score with Albumin (Bos taurus) turned out to be 1.04; in [2], 0.0259; in assay [3], 0.19; in assay [4] it was 0.958; in [5] it was 3.13; in [6] it was 0.877. Besides, the composite z-score in the assay on Sam68 (KHDRBS1) is 1.24; in assay [7], -1.44; in assay [8] it was 1.2; in assay [9], 1.86; in assay [10], 1.16; in [11] it was 1.89. Moreover, the composite z-score in assay [12] was 1.02; in [13], -0.535; in assay [14], -0.541; in the assay on Lefty1 it was -0.986; in [16], 1.41. The composite Z-score in [1] is 0.335 (inactive). Also, the z-score is 0.628 in assay [15] and 2.11 (inactive) in assay [17].

Take `COc1ccc([Si](C)(C)[C@H]2[C@H](CCO)O[C@@]3(C(=O)N(Cc4cccc(N(C=O)c5ccccc5)c4)c4ccccc43)[C@@H]2C)cc1`: the composite z-score in the assay with Albumin (Bos taurus) is 0.291; in [2], 0.059; in assay [3], -0.102; in assay [4], 0.467; in assay [5] it was 1.28; in assay [6], 0.677. In addition, the composite z-score is 1.28 in the assay on Sam68 (KHDRBS1); 0.293 in assay [7]; 1.15 in assay [8]; 0.911 in [9]; 1.19 in assay [10]; -0.048 in [11]. Further, the composite z-score in assay [12] is 0.777; in [13] it was 0.832; in [14], 0.886; in the assay on Lefty1, 1.05; in assay [16] it was 0.259. Moreover, in assay [1], the composite Z-score was -0.313 (inactive). The z-score is 0.837 in assay [15] and 0.281 (inactive) in assay [17].

On to `CC(C)C[C@@H]1NC(=O)[C@@H]2C[C@H](C(=O)NCCCCCCNC(=O)CS)[C@H](c3cccc(OCCO)c3)N2C1=O`, for which the composite z-score in the assay with Albumin (Bos taurus) is -0.256; in assay [2], 0.248; in [3], -0.123; in assay [4] it was 0.228; in assay [5] it was 1.94; in assay [6], 0.252. For the same molecule, the composite z-score amounted to 1.29 in the assay on Sam68 (KHDRBS1); 1.36 in assay [7]; 0.862 in assay [8]; 1.74 in assay [9]; 1.26 in assay [10]; 0.114 in assay [11]. Moreover, the composite z-score in [12] stood at 0.892; in [13], 1.42; in [14], 1.71; with Lefty1, 1.44; in assay [16], 0.875. The composite Z-score in assay [1] is 0.491 (inactive). Besides, the z-score was -0.0497 in assay [15] and -0.986 (inactive) in [17].

In the case of `Cc1ccc(S[C@]2(C(=O)NCCCN(C)C)CC(=O)N(Cc3ccccc3C(F)(F)F)[C@@H]2c2ccc(CO)cc2I)cc1`, the composite z-score in the assay with Albumin (Bos taurus) is 0.374; in assay [2], -0.422; in assay [3], 0.337; in assay [4] it was 0.792; in assay [5], 1.36; in [6], 1.83. The composite z-score in the assay with Sam68 (KHDRBS1) was 0.492; in assay [7] it was -0.532; in assay [8] it was 0.0055; in assay [9], -0.626; in [10], -0.0904; in [11], 0.591. Moreover, the composite z-score in [12] was -0.745; in assay [13], 0.0315; in assay [14], -0.635; in the assay with Lefty1, -1.32; in assay [16] it was -0.193. For the same molecule, the composite Z-score in assay [1] is -0.755 (inactive). The z-score in [15] was 0.281; in assay [17] it was -0.514 (inactive).

With `CC(C)=CCCC(C)=CC(O)C1C=CC2C(=O)NC(=O)C2N1Nc1ccccn1` (stereo not given), the composite z-score came to 0.408 in the assay with Albumin (Bos taurus); 0.254 in [2]; 0.0047 in assay [3]; 0.725 in [4]; 0.39 in assay [5]; 0.969 in assay [6]. Further, the composite z-score in the assay with Sam68 (KHDRBS1) was 1.25; in assay [7] it was 1.43; in assay [8], 0.932; in [9], 1.97; in assay [10], 1.08; in assay [11] it was -0.097. For the same molecule, the composite z-score in [12] was found to be 0.868; in assay [13], 1.39; in assay [14] it was 1.7; in the assay with Lefty1, 1.54; in assay [16], 0.73. Besides, in [1], the composite Z-score was 0.992 (inactive). Also, the results for the z-score in assay [15] and in assay [17] were 0.966 and -1.17 (inactive), respectively.

Consider `CN(C)C(=O)[C@@]1(Cc2ccccc2CN=[N+]=[N-])COC(c2ccc(OCCCO)cc2)=N1`, for which the composite z-score in the assay with Albumin (Bos taurus) was 0.819; in [2], -0.0048; in [3], -0.156; in assay [4], 0.572; in assay [5], 1.78; in assay [6] it was -0.0884. Besides, the composite z-score in the assay on Sam68 (KHDRBS1) is 0.0673; in assay [7], -0.781; in [8] it was 1.04; in assay [9] it was 1.81; in [10], 1.15; in [11], 0.652. For the same molecule, the composite z-score in [12] was 0.949; in assay [13] it was -0.0539; in assay [14], -0.572; in the assay with Lefty1, -0.42; in assay [16] it was 0.603. In addition, the composite Z-score in assay [1] was -0.0705 (inactive). Besides, the z-score in assay [15] was 1.43; in assay [17], 1.15 (inactive).

Turning to `OCCCC1=CC(c2ccc(CN3CCCC3)cc2)N(Cc2cccc(OC(F)(F)F)c2)CC1` (stereo not given), the composite z-score with Albumin (Bos taurus) was 0.465; in [2], 0.0642; in [3], -0.0907; in assay [4], -0.0985; in assay [5], 0.251; in assay [6], -0.309. The composite z-score in the assay with Sam68 (KHDRBS1) was -0.0506; in assay [7] it was 0.248; in assay [8] it was -0.796; in [9], -0.299; in [10] it was -0.377; in [11] it was 0.213. Moreover, the composite z-score is -0.575 in [12]; 0.611 in assay [13]; 0.215 in assay [14]; 0.326 with Lefty1; -0.227 in [16]. Besides, in [1], the composite Z-score was 0.451 (inactive). In addition, the results for the z-score in [15] and in assay [17] were 1.17 and -0.222 (inactive), respectively.

Values taken from PubChem BioAssay.
